# Measured values: PubChem BioAssay
# What was measured:
# [1] = system: Human papillomavirus type 1a protein E7 (residues 44-93); test: HPV1a E7 fragment binders on microarrays, primary screen, biochemical, small-molecule microarray, residues 44-93, 635 nm fluorescence (AID 1108); conditions: small-molecule microarray binding, fluorescence 635 nm; higher = more signal;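 further: E7 fragment applied at 1 µg/mL in TBST for 1 h at 4 C; score combines spot fluorescence with its signal to noise ratio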
# [2] = modulators of HCV replicon luciferase signal, primary screen, HCV replication inhibitor project, Huh7 cells, luciferase reporter (AID 1109); conditions: 48 h, higher = more signal;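 further: huh7 hepatoma cells harbouring a luciferase neomycin HCV replicon reporter; luciferase luminescence as measure of HCV replicon replication; test concentration not given here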
# [3] = biological target: Left-right determination factor 2 (Homo sapiens) (UniProt O00292); test: LEFTY2 binders on small-molecule microarrays, primary screen, biochemical, small-molecule microarray, 635 nm fluorescence scan (AID 1110); conditions: LEFTY2 binding, higher = more signal
# [4] = biological target: Calmodulin-1 (Homo sapiens) (UniProt P0DP23); test: CALM1 binders on microarrays, EGTA buffer, profiling panel, biochemical, small-molecule microarray, Cy5-labelled CALM1 (AID 1111); conditions: Cy5-CALM1 binding fluorescence, higher = more signal;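 further: labelled calmodulin applied in Tris saline Tween buffer holding calcium plus EGTA and DTT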
# [5] = biological target: Calmodulin-1 (Homo sapiens) (UniProt P0DP23); test: calcium-bound CALM1 binders on microarrays, profiling panel, artefact control for SMM control-protein annotation, biochemical, small-molecule microarray, Cy5-labelled CALM1, plus calcium (AID 1112); conditions: Cy5-CALM1 binding fluorescence, higher = more signal;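 further: score merges spot fluorescence with signal to noise from triplicate slides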
# [6] = small-molecule microarray binders of probe aWnt5a, primary screen, biochemical, biotinylated probe, 635/667 nm fluorescence (AID 1113); conditions: higher = more signal;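 further: score merges 667 nm fluorescence intensity with signal-to-noise per printed feature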
# [7] = small-molecule microarray binders of probe aShh, primary screen, biochemical, biotinylated probe, 635/667 nm fluorescence (AID 1114); conditions: higher = more signal;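 further: probe is biotin-labelled aShh protein from a stem cell growth factor screen; measures binding of labelled protein to compounds printed on the slide; score merges feature fluorescence at 667 nm with signal-to-noise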
# [8] = small-molecule microarray binders of probe aNog, primary screen, biochemical, biotinylated probe, 635/667 nm fluorescence (AID 1115); conditions: higher = more signal;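 further: probe is biotinylated aNog protein used at 0.15 µg/mL for 1 h at 4 C; z-score combines 667 nm fluorescence of each spot with its signal to noise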
# [9] = biological target: Torsin-1A-interacting protein 1 (Homo sapiens) (UniProt Q5JTV8); test: LAP1 binders from COS7 cell lysate, primary screen, small-molecule microarray, 635/667 nm fluorescence (AID 1116); conditions: COS7-hLAP1 lysate binding, 635 nm fluorescence, higher = more signal
# [10] = biological target: Alpha-bungarotoxin (Bungarus multicinctus) (UniProt P60615); test: alpha-bungarotoxin binders on microarray, profiling panel, artefact control for SMM control protein annotation, biochemical, small-molecule microarray, Alexa647 label, 635/667 nm fluorescence (AID 1117); conditions: alpha-BTX-A647 binding fluorescence, higher = more signal
# Chain of Alpha-bungarotoxin (Bungarus multicinctus) (P60615 whole entry, looked up): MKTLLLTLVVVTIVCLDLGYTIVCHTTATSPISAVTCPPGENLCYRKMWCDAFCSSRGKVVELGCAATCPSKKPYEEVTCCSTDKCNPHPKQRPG
# Chain of Torsin-1A-interacting protein 1 (Homo sapiens) (Q5JTV8 whole entry, looked up): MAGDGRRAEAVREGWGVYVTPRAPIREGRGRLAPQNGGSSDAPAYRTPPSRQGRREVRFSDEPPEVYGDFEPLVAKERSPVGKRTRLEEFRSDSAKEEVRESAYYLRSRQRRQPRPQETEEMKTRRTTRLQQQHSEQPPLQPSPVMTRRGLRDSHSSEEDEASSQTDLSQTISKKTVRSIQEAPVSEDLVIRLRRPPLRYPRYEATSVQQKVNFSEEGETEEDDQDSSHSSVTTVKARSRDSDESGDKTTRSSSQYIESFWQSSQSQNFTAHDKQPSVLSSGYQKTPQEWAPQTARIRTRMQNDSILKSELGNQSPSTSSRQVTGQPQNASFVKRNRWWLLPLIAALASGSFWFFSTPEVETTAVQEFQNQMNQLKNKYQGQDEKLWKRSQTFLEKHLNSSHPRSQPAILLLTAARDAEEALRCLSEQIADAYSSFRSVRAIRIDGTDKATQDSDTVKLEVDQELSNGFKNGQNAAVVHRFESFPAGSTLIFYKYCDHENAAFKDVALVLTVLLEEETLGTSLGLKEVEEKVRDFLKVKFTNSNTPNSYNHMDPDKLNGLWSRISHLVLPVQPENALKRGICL
# Chain of Left-right determination factor 2 (Homo sapiens) (O00292 whole entry, looked up): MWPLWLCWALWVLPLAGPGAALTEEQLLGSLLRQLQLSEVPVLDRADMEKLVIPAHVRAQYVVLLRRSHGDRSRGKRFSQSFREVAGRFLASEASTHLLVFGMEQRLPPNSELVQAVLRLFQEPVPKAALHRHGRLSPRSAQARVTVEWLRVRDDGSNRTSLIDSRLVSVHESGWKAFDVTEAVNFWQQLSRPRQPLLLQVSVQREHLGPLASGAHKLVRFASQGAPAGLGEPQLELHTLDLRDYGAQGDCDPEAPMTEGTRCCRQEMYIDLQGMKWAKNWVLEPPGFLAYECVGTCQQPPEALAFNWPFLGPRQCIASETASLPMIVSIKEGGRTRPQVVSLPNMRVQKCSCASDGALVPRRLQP
smiles,measurement,setting,value
CO[C@H]1COC(=O)CC=C[C@H](C)COC(=O)[C@@H](OCc2ccccc2)C=C[C@@H]1C,composite z-score,[1],-0.217
same,z-score,[2],0.165
same,composite z-score,[3],1.5
same,composite z-score,[4],-1.51
same,composite z-score,[5],-2.68
same,composite z-score,[6],-0.286
same,composite z-score,[7],-0.283
same,composite z-score,[8],-0.424
same,composite z-score,[9],0.237
same,composite z-score,[10],-0.74
C[C@@H]1CC[C@H]2C(=O)N3[C@@H](CC[C@@H](C)[C@@H]3c3cccc(N4CCOCC4)c3)C(=O)N2[C@H]1c1cccc(Br)c1,composite z-score,[1],0.396
same,z-score,[2],-1.97
same,composite z-score,[3],0.458
same,composite z-score,[4],0.361
same,composite z-score,[5],-0.0482
same,composite z-score,[6],-0.0357
same,composite z-score,[7],-0.138
same,composite z-score,[8],0.0205
same,composite z-score,[9],0.868
same,composite z-score,[10],1.6
C=C[C@H](OC)[C@@H](OC(=O)Nc1ccc(SC)cc1)c1ccc(OC)c(O)c1,composite z-score,[1],0.318
same,z-score,[2],0.899
same,composite z-score,[3],-0.784
same,composite z-score,[4],-0.414
same,composite z-score,[5],0.319
same,composite z-score,[6],-0.176
same,composite z-score,[7],-0.0626
same,composite z-score,[8],-0.15
same,composite z-score,[9],0.324
same,composite z-score,[10],-0.508
COc1cc(CO)cc(I)c1O[C@H]1C=C(C(=O)NCCO)C[C@@H](N(CC2CCCCC2)C(=O)c2cc3ccccc3oc2=O)[C@@H]1O,composite z-score,[1],-0.376
same,z-score,[2],0.806
same,composite z-score,[3],0.252
same,composite z-score,[4],0.0059
same,composite z-score,[5],-0.857
same,composite z-score,[6],-0.185
same,composite z-score,[7],-0.0904
same,composite z-score,[8],-0.446
same,composite z-score,[9],0.646
same,composite z-score,[10],-0.431
CC(=O)NCCCC[C@@H]1NC(=O)[C@H]2C[C@@H](C(=O)NCCCCCCN(C)C)[C@@H](c3ccc(O)cc3)N2C1=O,composite z-score,[1],0.19
same,z-score,[2],1.87
same,composite z-score,[3],0.851
same,composite z-score,[4],-0.382
same,composite z-score,[5],-1.53
same,composite z-score,[6],-0.154
same,composite z-score,[7],0.23
same,composite z-score,[8],0.512
same,composite z-score,[9],1.85
same,composite z-score,[10],2.01
C=C(C(=O)CC[C@H](OC(=O)c1ccccc1-c1ccccc1C(=O)O)c1ccc(CO)o1)C(C)C,composite z-score,[1],1.24
same,z-score,[2],-1.3
same,composite z-score,[3],0.408
same,composite z-score,[4],0.506
same,composite z-score,[5],-0.698
same,composite z-score,[6],0.0214
same,composite z-score,[7],-0.276
same,composite z-score,[8],0.265
same,composite z-score,[9],0.875
same,composite z-score,[10],0.905
COCCOC(=O)N1C(=O)[C@@]2(c3cc(C#CCCO)ccc31)[C@H](c1ccc(OCCO)cc1)N1[C@H](c3ccccc3)[C@H](c3ccccc3)OC(=O)[C@H]1[C@@H]2C(=O)NC[C@H](O)c1ccccc1,composite z-score,[1],1.39
same,z-score,[2],-1.13
same,composite z-score,[3],0.795
same,composite z-score,[4],0.969
same,composite z-score,[5],0.003
same,composite z-score,[6],-0.001
same,composite z-score,[7],-0.0904
same,composite z-score,[8],-0.213
same,composite z-score,[9],1.29
same,composite z-score,[10],1.05
COc1cc2c(cc1OC)CN(C(=O)[C@H]1[C@@H]3C(=O)O[C@@H](c4ccccc4)[C@@H](c4ccccc4)N3[C@@H](c3ccc(O)cc3)[C@]13C(=O)Nc1ccc(C#CC4(O)CCCCCC4)cc13)CC2,composite z-score,[1],1.4
same,z-score,[2],-1.47
same,composite z-score,[3],1.36
same,composite z-score,[4],2.21
same,composite z-score,[5],1.2
same,composite z-score,[6],0.808
same,composite z-score,[7],0.382
same,composite z-score,[8],2.35
same,composite z-score,[9],3.48
same,composite z-score,[10],2.79
COc1cccc([C@@H]2[C@@H](C)CC[C@H]3C(=O)N4[C@H](c5cccc(OC)c5)[C@@H](C)CC[C@H]4C(=O)N23)c1,composite z-score,[1],0.27
same,z-score,[2],0.533
same,composite z-score,[3],0.767
same,composite z-score,[4],-0.2
same,composite z-score,[5],-0.781
same,composite z-score,[6],-0.0853
same,composite z-score,[7],-0.2
same,composite z-score,[8],-0.0611
same,composite z-score,[9],0.37
same,composite z-score,[10],0.452
COc1cccc([C@@H]2[C@@H](C)CC[C@H]3C(=O)N(C)[C@@H](C(C)C)C(=O)N23)c1,composite z-score,[1],0.148
same,z-score,[2],0.512
same,composite z-score,[3],0.375
same,composite z-score,[4],-0.169
same,composite z-score,[5],-0.562
same,composite z-score,[6],-0.204
same,composite z-score,[7],-0.0011
same,composite z-score,[8],-0.141
same,composite z-score,[9],1.11
same,composite z-score,[10],0.0641
CN1CCC(CCCO)=CC1C1CC1 (stereo not given),composite z-score,[1],-0.416
same,z-score,[2],0.306
same,composite z-score,[3],0.637
same,composite z-score,[4],-1.21
same,composite z-score,[5],-1.36
same,composite z-score,[6],-0.172
same,composite z-score,[7],-0.138
same,composite z-score,[8],-0.473
same,composite z-score,[9],-0.434
same,composite z-score,[10],-0.234
COC(=O)C1=CC(c2ccc(CO)cc2)=CC(C2CC2)N(Cc2sc3ccccc3c2Cl)C=C1C(=O)OC (stereo not given),composite z-score,[1],1.29
same,z-score,[2],-1.27
same,composite z-score,[3],0.204
same,composite z-score,[4],2.45
same,composite z-score,[5],0.975
same,composite z-score,[6],0.0017
same,composite z-score,[7],0.246
same,composite z-score,[8],1.38
same,composite z-score,[9],2.42
same,composite z-score,[10],2.75
C[C@H]1COC(=O)[C@H](Cc2ccccc2)NC(=O)[C@@H](C)COC(=O)[C@H](Cc2ccccc2)NC1=O,composite z-score,[1],0.844
same,z-score,[2],-0.0223
same,composite z-score,[3],0.597
same,composite z-score,[4],0.359
same,composite z-score,[5],-0.589
same,composite z-score,[6],-0.236
same,composite z-score,[7],0.0711
same,composite z-score,[8],-0.0026
same,composite z-score,[9],1
same,composite z-score,[10],0.856
COC(=O)C(CC#Cc1ccc2c(c1)[C@]1(C(=O)N2)[C@H](C(=O)N2CCCCCCC2)[C@H]2C(=O)O[C@H](c3ccccc3)[C@H](c3ccccc3)N2[C@@H]1c1ccc(O)cc1)C(=O)OC,composite z-score,[1],-1.26
same,z-score,[2],-0.789
same,composite z-score,[3],-0.537
same,composite z-score,[4],-0.433
same,composite z-score,[5],-0.236
same,composite z-score,[6],-0.125
same,composite z-score,[7],-0.0769
same,composite z-score,[8],-0.411
same,composite z-score,[9],-0.723
same,composite z-score,[10],-0.715
CN(C)CCCC[C@@H]1NC(=O)[C@@H]2C[C@H](C(=O)O)[C@H](c3ccc(O)cc3)N2C1=O,composite z-score,[1],0.668
same,z-score,[2],0.883
same,composite z-score,[3],1.15
same,composite z-score,[4],-0.0922
same,composite z-score,[5],-0.0146
same,composite z-score,[6],0.0078
same,composite z-score,[7],-0.138
same,composite z-score,[8],0.69
same,composite z-score,[9],0.485
same,composite z-score,[10],1.2
C=CC[C@]1(C(=O)NCC(O)CO)N=C(c2ccc(OCCCO)cc2)O[C@H]1c1ccccc1 (stereo not given in full),composite z-score,[1],-0.72
same,z-score,[2],-0.294
same,composite z-score,[3],-0.418
same,composite z-score,[4],1.66
same,composite z-score,[5],1.12
same,composite z-score,[6],-0.0286
same,composite z-score,[7],0.108
same,composite z-score,[8],0.402
same,composite z-score,[9],3.97
same,composite z-score,[10],1.29
CCOC(=O)C[C@H]1[C@H](OC(=O)c2ccccc2-c2ccccc2)[C@@H](NC(=O)c2ccc(-c3ccccc3)cc2)c2cc(OCCCO)ccc2N1C(=O)Cc1ccc(OC)cc1,composite z-score,[1],0.295
same,z-score,[2],-2.04
same,composite z-score,[3],0.462
same,composite z-score,[4],-0.203
same,composite z-score,[5],-0.499
same,composite z-score,[6],-0.111
same,composite z-score,[7],-0.0626
same,composite z-score,[8],-0.31
same,composite z-score,[9],-0.0098
same,composite z-score,[10],0.322
C[C@H]1C2[C@H](Cc3ccccc3)NC(=O)[C@]23C(=O)N[C@H](Cc2ccccc2)C(=O)N[C@@H](Cc2ccccc2)C(=O)NC/C=C\C/C=C/C3[C@@H]2O[C@]12C (stereo not given in full),composite z-score,[1],-0.767
same,z-score,[2],-0.204
same,composite z-score,[3],0.419
same,composite z-score,[4],-0.297
same,composite z-score,[5],-0.348
same,composite z-score,[6],-0.199
same,composite z-score,[7],-0.0553
same,composite z-score,[8],0.471
same,composite z-score,[9],0.86
same,composite z-score,[10],-0.506
